# Results from PubChem BioAssay AID1347417 (National Center for Advancing Translational Sciences (NCATS), 2020).
# Hit rate of the full screen: of about 120,000 compounds, about 5,300 (4.4%) were called active. Roughly 22% stayed inconclusive and do not appear here. Shown is part of a subset that was picked to be rich in actives. Unmarked numbers belong to inactive results. Calls come from the whole dose curve; as a rule, active = well fitted inhibition curve with a large enough effect; inconclusive = small, poorly fitted or top-dose-only effect; inactive = no such curve, though single readings can be large or run the other way.
# Assay: qHTS Primary assay for Inhibitors of Plasmodium falciparum Dd2 growth in vitro; note: nearly all actives have a fitted effect of over 65% in size;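 for activity, negative = inhibition: plate controls were DMSO vehicle for no effect and reference drug for full effect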
# Settings: P. falciparum Dd2 growth, SYBR Green, 72 h; series mostly up to 28.9 µM; activity, negative = inhibition: at the top concentration
# How it was run: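 Infected erythrocytes (Dd2, 0.3% parasitemia, 2.5% hematocrit final) are added to compound in RPMI-1640/Albumax II medium, grown 72 h at 37C in low oxygen, then lysed with saponin/Triton-X containing SYBR Green and read by fluorescence.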
# Potency is the fitted concentration of half-maximal effect.
Structure (SMILES),"activity, negative = inhibition",Potency,outcome
Cn1cc(CN2CCOC[C@H](Oc3ccc(S(C)(=O)=O)cc3)C2)c2ccccc21,,10 µM (active),
Cc1ccc(NC(=O)CC2=C3CCCCC3NC2=O)cc1 (centres undefined),0.61%,,
Cc1cnn(CCC(=O)N2CC(F)(F)C[C@H]2c2nnc(C)o2)c1,32.9%,,
CNC(=O)CCC[C@H]1NC[C@@H]2CCCN3CCC[C@H]1[C@H]23,5.79%,,
COc1cccc(CN2CCc3nc(SCC(=O)Nc4ccccc4)[nH]c(=O)c3C2)c1,30.2%,,
Cc1ccc2c(c1)N1C(=O)OC[C@@H]1CCN(C(=O)Nc1ccccc1)C2,-6.37% [at 44.1 µM],,
CCCOc1ccc(C2c3c(-c4ccccc4O)n[nH]c3C(=O)N2Cc2cccnc2)cc1 (centres undefined),-2.57%,,
CCOc1ccccc1N(CC)C(=O)c1cc2ccc3cccnc3c2[nH]1,,12.6 µM (active),
COC(=O)c1scc(-c2ccccc2)c1S(=O)(=O)Nc1ccccc1,13.8%,,
COc1ccc(C2=NOC3(CCCN([S+](=O)([O-])c4ccccc4)C3)C2)cc1 (centres undefined),0.512%,,
CCc1nc2ccc(C(=O)N3CCN(c4cc(Cl)ccc4C)CC3)cc2nc1CC,,11.2 µM (active),
COc1cccc(CN2CCc3c(cc(C(=O)NCCN4CCCCC4)n3C)C2)c1,,3.98 µM (active),
COc1ccc(-c2nc(Cn3c(=O)cc(C)c4c(C)nn(-c5ccccc5)c43)c(C)o2)c(OC)c1,25.9%,,
COC[C@@H]1[C@H](NC(=O)C2CCN(C(=O)c3ccncc3)CC2)[C@@H]2CCO[C@H]12,-6.77%,,
CC1=C[C@@H](CNC(=O)NC(C)C)[C@H](C(C)C)C[C@H]1Cc1nnc(-c2ccncc2)o1,-13.7% [at 44.1 µM],,
COCc1cc(C[C@@H]2CC[C@H](O)[C@@H](CN(C)C)O2)no1,-8.69% [at 44.1 µM],,
CCOC(=O)c1ccc(NC(=O)Cn2nc3c(cc2=O)CN(C(C)=O)CC3)cc1,,,inactive
CCOc1ccc(C(=O)c2cn(Cc3ccccc3OC)c3ccc(F)cc3c2=O)cc1,,10 µM (active),
CC(C)CN1CCOC[C@H](Oc2ccc(S(C)(=O)=O)cc2)C1,-22.7% [at 44.1 µM],,
O=C(CCc1ccccc1)N1CCCCCC1c1nc(-c2ccccc2)no1 (centres undefined),-10.1%,,
CN(Cc1ccccc1)C(=O)C1CCCN(c2cnn(Cc3ccccc3)c(=O)c2)C1 (centres undefined),,,inactive
O=C(CCCc1ccccc1)N1CCCC(c2nc(C3CCOCC3)no2)C1 (centres undefined),-17.4%,,

Structure (SMILES),"activity, negative = inhibition",Potency,outcome
C[S+](=O)([O-])c1ccc(CC(=O)N2CC(CNC(=O)C3CC3)C3(C2)CN(c2ccccc2)C3)cc1 (centres undefined),18%,,
CCC(C(=O)NCCn1ccn2nc(-c3ccc(F)cc3)cc2c1=O)c1ccccc1 (centres undefined),-4.99%,,
O=C(CCCN1C(=O)C(c2ccccc2)Oc2cccnc21)NCCc1noc(-c2ccncc2)n1 (centres undefined),,,inactive
CCN1c2cc(C(=O)Nc3ccc(F)c(C)c3)ccc2C(=O)N2CCCCC21 (centres undefined),-9.86%,,
C[C@@H]1CN(C(=O)c2ccsc2)C[C@H]1c1nc(-c2ccncc2)no1,11.8%,,
Cc1noc([C@@H]2CN(S(=O)(=O)c3ccc4c(c3)CCC4)C[C@H]2C(N)=O)n1,4.51%,,
Cc1cccc(NC(c2cccc(F)c2)c2ccc3ccc(C)nc3c2O)n1 (centres undefined),,6.31 µM (active),
CC(=O)N1CCc2nc(C3CC3)nc(-c3ccc(Cl)cc3)c2C1,-17.7% [at 44.1 µM],,
Cc1ccc(NC(=O)Nc2ccc(C)n(CC(=O)NCCN3CCCC3)c2=O)cc1,,,inactive
Cc1ccc(CNC(=O)N2CCCOCCNC(=O)[C@@H]3CCC[C@@H]32)cc1,48.5%,,
Cc1ccc(CN2CCC3OCCN(Cc4ccccc4)C(=O)C3C2)o1 (centres undefined),,,inactive [at 44.1 µM]
Cc1ccc(C)c(N2CCN(CCCNC(=O)Nc3ccc(Cl)cc3)CC2)c1,,10 µM (active),
COc1ccc(NC(=O)Cn2cc(C(=O)c3ccncc3)c(=O)c3cc(C)ccc32)cc1Cl,-12.7%,,
CC(C)CCN1CCC2(C1)C(=NC1CCCCC1)NC(=O)N2c1cc(F)cc(F)c1 (centres undefined),,8.91 µM (active),
Cc1nc2c(c(C)nn2-c2ccccc2)c(C)c1CCC(=O)NCCc1ccc(Cl)cc1,22.1%,,
COc1cccc(C(=O)N2CCC(N3CCCCCC3=O)CC2)c1,2.85% [at 44.1 µM],,
Cc1noc2c(NC3CCCCC3)cc(-c3ccsc3)nc12,,inactive,
COc1ccccc1-c1cc(-c2cn[nH]c2)c2onc(C)c2n1,,,inactive [at 44.1 µM]
C[C@@H]1CN(C(=O)c2ccc(-c3ccn[nH]3)cc2)CC[C@@]1(O)C1CCOCC1,-4.28%,,
CCN1CC2(CCN(C(=O)c3cc4c(nc3OC)CCC4)CC2)OC1=O,6%,,
CCN(CCCNC(=O)c1cc2c(=O)n(CC)c3ccccc3c2s1)Cc1ccccc1,,4.47 µM (active),
Cc1cccc(CN2CCCN(Cc3ccncc3)C(c3ccccc3)CC(=O)NCC2)c1 (centres undefined),,1.26 µM (active),

Structure (SMILES),"activity, negative = inhibition",Potency,outcome
COC(=O)c1ccccc1NC(=O)c1cc(-c2ccccc2O)no1,,4.47 µM (active),
CC(=O)N1CC2(CCN(Cc3cccnc3)C2)Cc2ccccc21 (centres undefined),-11.2%,,
Cc1cc2nc3n(c(=O)c2n1CC(=O)NCc1ccc(F)cc1)CCCCC3,,,inactive; activator; fitted 0.5012 uM
Cc1cc(C)n(CC(=O)N2CC[C@@H]3CN(S(C)(=O)=O)[C@@H]3C2)n1,,,inactive
COc1ccc(NC(=O)c2ccc3c(c2)N(S(C)(=O)=O)CC3)cc1OC,-0.286%,,
CCOC(=O)c1c(C)[nH]c(CCC(=O)Nc2ccc(OC)c(OC)c2)c1C,-10.2%,,
CN1C(=O)c2cccn2CC1C(=O)NC1CCN(Cc2ccccc2)CC1 (centres undefined),-6.66%,,
CCc1cccc(-n2nnnc2N2CCN(C(=O)Nc3ccc(C)c(OC)c3)CC2)c1,-18.1%,,
COc1cccc(-c2nc(N3CCOCC3)cc3c2CN(CC2CC2)C3=O)c1,,11.2 µM (active),
CN(C)C[C@@H]1CN(C(=O)c2ccc3c(c2)OCC(=O)N3)C[C@@H]1CO,-2.97%,,
CC1=C[C@@H](CNC(C)C)[C@H](C(C)C)C[C@H]1Cc1nnc(-c2ccncc2)o1,,,inactive [at 44.1 µM]
CC(=O)c1c(C)n(S(=O)(=O)c2ccc(Cl)cc2)c2ccc(NS(=O)(=O)c3ccc(Cl)cc3)cc12,,11.2 µM (active),
COc1cccc(C(=O)N2CCC(Oc3ccc(C(=O)N4CCOCC4)cn3)CC2)c1,35%,,
C[S+](=O)([O-])N1Cc2ccccc2CC2(CCN(Cc3cccnc3)CC2)C1,-18.3%,,
CCn1cnnc1CC1CCN(C(=O)c2cc(-c3ccc(F)cc3)nc3ccccc23)CC1,,,inactive
O=C(c1ccccn1)N1CCC2(CC1)C(=O)Nc1ccccc12,90.5%,,
O=C1CC2(CCN(C(=O)CCn3ccccc3=O)C2)C(=O)N1 (centres undefined),-9.42%,,
O=C(Cn1cccc1-c1nc(-c2ccccc2)no1)Nc1ccccc1F,,3.98 µM (active),
COc1ccc(S(=O)(=O)N[C@H]2C[C@H]3C(=O)NC[C@@H](CCC(=O)N4CCc5ccccc54)N3C2)cc1,-28.7%,,
O=C(c1ccc2[nH]ccc2c1)N1CCC(N2CC(OCC3CC3)C23CCOCC3)CC1 (centres undefined),-12%,,
